The panel holds about 83,000 compounds, 20% with a hit somewhere; the sample as a whole holds those more often.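 The endpoint reported here, percent growth, reads 100 for growth as untreated, 0 for no net growth and -100 for all cells dead.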 The source made the active and inactive calls. How the source made its calls: active means growth percent below 10; inactive means the rest.
Key:
Assay in all cases: NCI-60 one-dose screen, 48 h (100 = growth as untreated, 0 = no growth, -100 = all killed)
[1] = tested on: SK-MEL-2 melanoma; conditions: 10 µM unless noted
[2] = tested on: EKVX NSCLC; conditions: 10 µM unless noted
[3] = tested on: UO-31 renal; conditions: 10 µM unless noted
[4] = tested on: TK-10 renal; conditions: 10 µM unless noted
[5] = tested on: ACHN renal; conditions: 10 µM unless noted
[6] = tested on: CAKI-1 renal; conditions: 10 µM unless noted
[7] = tested on: A498 renal; conditions: 10 µM unless noted
[8] = tested on: CCRF-CEM leukemia; conditions: 10 µM unless noted
[9] = tested on: MOLT-4 leukemia; conditions: 10 µM unless noted
[10] = tested on: SR leukemia; conditions: 10 µM unless noted
[11] = tested on: RPMI-8226 leukemia; conditions: 10 µM unless noted
[12] = tested on: OVCAR-8 ovarian; conditions: 10 µM unless noted
[13] = tested on: OVCAR-5 ovarian; conditions: 10 µM unless noted
[14] = tested on: OVCAR-4 ovarian; conditions: 10 µM
[15] = tested on: OVCAR-3 ovarian; conditions: 10 µM unless noted
[16] = tested on: HS 578T breast; conditions: 10 µM unless noted
[17] = tested on: NCI/ADR-RES ovarian; conditions: 10 µM unless noted
[18] = tested on: IGROV1 ovarian; conditions: 10 µM unless noted
[19] = tested on: SK-OV-3 ovarian; conditions: 10 µM unless noted

Measured: growth

Clc1ccc(N2CCN(CCCN3CCN(c4cccc(Cl)c4)CC3)CC2)cc1
inactive: [1] 96.7% | [2] 41.9% | [3] 36.6% | [4] 41.4% | [5] 71.6% | [6] 42.7% | [7] 60.4% | [8] 58.9% | [9] 43.7% | [10] 15.4% | [11] 24.9% | [12] 70.7% | [13] 78.9% | [14] 55.7% | [15] 66.4% | [16] 103% | [17] 65.5%

O=C(NNc1ccc(-c2ccccc2)nn1)c1ccc(F)cc1
inactive: [1] 108% | [2] 78.4% | [3] 80.8% | [4] 82.9% | [5] 90.9% | [7] 67.6% | [8] 108% | [9] 96.2% | [10] 92% | [11] 99.7% | [12] 98.6% | [13] 94.2% | [14] 94.8% | [18] 97% | [15] 103% | [16] 101% | [17] 93.3%

CCOC(=O)C1=C(C(=O)c2ccc(Br)cc2)C(c2ccc(Br)cc2)NC(=S)N1 (stereo unspecified)
inactive: [1] 110% | [2] 104% | [3] 76.8% | [4] 130% | [5] 97.6% | [6] 86% | [7] 90.6% | [8] 114% | [9] 114% | [10] 108% | [11] 111% | [12] 97.8% | [13] 108% | [14] 107% | [19] 110% | [18] 92% | [15] 105% | [17] 103%

COc1cc(OC)c(/C=C/C(=O)c2c(N)cc(OC)cc2OC)c(OC)c1
inactive: [1] 12.4% | [2] 49.3% | [3] 43.7% | [4] 44.3% | [5] 36.6% | [6] 12.3% | [8] 12.3% | [9] 35.8% | [10] 29.2% | [11] 13.5% | [12] 19.9% | [13] 29.7% | [14] 80.1% | [18] 32.5%
active: [7] -11.4% | [19] 5.56% | [15] -45.5% | [17] -16.2%

O=c1[nH]c2cc(Cl)c(Cl)cc2n2cc3ncccc3c12
inactive: [1] 112% | [2] 82.3% | [3] 56.9% | [4] 94.1% | [5] 89.7% | [7] 73.6% | [8] 52.1% | [9] 58.8% | [10] 27.4% | [11] 76.1% | [12] 82.4% | [13] 146% | [19] 98.9% | [18] 86.2% | [15] 84.5% | [16] 99.2% | [17] 81.8%

CC(=O)Nc1ccc2nc3ccc(NC(C)=O)cc3[n+](-c3ccccc3)c2c1
inactive: [1] 106% | [2] 118% | [3] 93.3% | [4] 140% | [5] 98.9% | [6] 122% | [7] 158% | [8] 73.1% | [9] 38.9% | [10] 83.7% | [11] 62.1% | [12] 93.5% | [13] 113% | [14] 86% | [18] 92.8% | [15] 49.2% | [16] 263% | [17] 107%

O=C(O)CSCc1nnc2n(Cc3ccccc3)c(=O)c3c4c(sc3n12)CCCC4
inactive: [1] 79.3% | [2] 93.2% | [3] 90.2% | [4] 127% | [5] 89.3% | [6] 99.2% | [7] 112% | [8] 81% | [9] 71.8% | [10] 75.6% | [11] 76.9% | [12] 92.6% | [13] 94.1% | [14] 95.6% | [19] 106% | [15] 107% | [16] 99.1% | [17] 96.6%

COc1ccc(C(C(=O)O)c2ccc(OC)cc2)cc1
inactive: [1] 111% | [2] 106% | [3] 108% | [4] 114% | [5] 109% | [6] 112% | [7] 86.7% | [9] 104% | [10] 106% | [11] 111% | [12] 113% | [13] 108% | [14] 103% | [19] 116% | [18] 118% | [15] 101% | [16] 129% | [17] 117%

Source: PubChem BioAssay (NCI)
